Screening results (PubChem)
KB-3-1 cytotox: qHTS assay for MDR1-selective chemotherapeutics: Primary screen using the parental adenocarcinoma cell KB-3-1; KB-3-1 viability, CellTiter-Glo ATP luminescence, 72 h; Potency, µM (top dose mostly 46.1 µM), most hits filed as cytotoxic; actives 1.4% (n = 400,000); AID 1347075, 2019; also: % is scaled to controls: 0 for no effect and ±100 for the full control effect; nearly all actives have a fitted effect of over 60% in size
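KB-3-1 cells, DMEM (no phenol red) + 10% FBS; compound by pin transfer, 72 h, 37 °C. Readout: CellTiter-Glo luminescence after 10 min. Data normalized, curve-fitted.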
KB-V1 cytotox: qHTS assay for MDR1-selective chemotherapeutics: Primary screen using the drug-selected MDR subline cells KB-V1 | KB-V1 MDR cells viability, CellTiter-Glo, 72 h | Potency, µM (series often up to 46.1 µM), hits mostly cytotoxic | actives 3.4% (n = 400,000) | AID 1347076, 2019; also: % is scaled to controls: 0 for no effect and ±100 for the full control effect; nearly all actives have a fitted effect of over 60% in size
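KB-V1 cells (P-gp-expressing MDR subline of KB-3-1) in phenol-red-free DMEM with 10% FBS were exposed to library compounds over a concentration series for 72 h at 37 degrees C. Viability read by CellTiter-Glo luminescence; concentration-effect curves fitted after normalization.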
ELG1 DNA repair: qHTS screen for small molecules that inhibit ELG1-dependent DNA repair in human embryonic kidney (HEK293T) cells expressing luciferase-tagged ELG1 | AID 504467, 2011 | HEK293T ELG1-luciferase reporter, luminescence, 16 h; DNA damage induced by 5-fluorouridine | Potency, µM (top dose mostly 46.1 µM), without a hit: top-dose activity change, negative = inhibition, most hits filed as inhibitors | actives 2.3% (n = 330,000); also: % is scaled to controls: 0 for no effect and ±100 for the full control effect; nearly all actives have a fitted effect of over 55% in size
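HEK293T cells expressing luciferase-tagged ELG1 (2,000/well) received 5-Fluorouridine plus compound or DMSO for 16 hr at 37 °C. Luciferase was read by ONE-Glo luminescence after 30 min at room temperature.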
MCF10A rerep: A quantitative high throughput screen for small molecules that induce DNA re-replication in MCF 10a normal breast cells. AID 624296, 2012. actives 2.9% (n = 350,000). Potency, µM (top dose mostly 46.1 µM), for the others: at the top dose activity, positive = re-replication, most hits filed as activators. MCF 10A DNA re-replication, Hoechst nuclear intensity, 48 h; also: % of control where 0% means no effect; nearly all actives have a fitted effect of over 50% in size
SW480 rereplic: A quantitative high throughput screen for small molecules that induce DNA re-replication in SW480 colon adenocarcinoma cells; SW480 DNA re-replication, Hoechst DNA content imaging, 48 h; Potency, µM (titrated, usually from 46.1 µM), inactives show at the top dose re-replication activation, usual class: activators; actives 1.8% (n = 340,000); also: % of control where 0% means no effect; nearly all actives have a fitted effect of over 55% in size
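Image-based read-out: total Hoechst fluorescence of nuclei (405 nm excitation, 500-530 nm emission), with hits raising the fraction of high-intensity nuclei. SW480 colon cells incubated 48 hr with compounds at 37 C.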
Numbers without * were called inactive; i = inactive; ? = inconclusive; . = no result shown. Shown are actives, neighbours in structure and some others; about 8.1% of the full set was active somewhere. Calls follow the shape of the dose curve; as a rule, active = well fitted curve in the direction sought with a large enough effect; inconclusive = small, poorly fitted or top-dose-only effect, or another doubt; inactive = no such curve, though single readings can be large; an effect the other way counts as inactive or inconclusive. Potency is read from the fitted curve at half-maximal effect.

SMILES	KB-3-1 cytotox	KB-V1 cytotox	ELG1 DNA repair	MCF10A rerep	SW480 rereplic
Cc1cc2c(cc1S(=O)(=O)N(CCN(C)C)Cc1ccco1)OCC(=O)N2	i	i	.	.	.
CC1(C(=O)Nc2ccccc2)Cc2c(-c3cccc(C(N)=O)c3)ccnc2O1 (stereo unspecified)	i	i	.	.	.
COc1ccc(CNC(=O)COc2ccc(C(=O)c3ccc(F)cc3)cc2)cc1	?	?	-11.8%	1.16µM*	?
CCCCCc1ccc(-c2ccc(OC)cc2)nc1	i	i	-16.7%	9.5%	1.1%
COc1ccc(-c2cn(-c3ccc(C)c(Cl)c3)c(=S)[nH]2)cc1OC	16.4µM*	i	12.2%	12.7%	-0.9%
CCn1c(N2CCN(C(c3ccccc3)c3ccccc3)CC2)nc2c1c(=O)[nH]c(=O)n2C	i	?	.	-3.1%	?
Cc1ccc(C)c(NC(=O)c2cc(-c3ccccc3)nn2-c2ccccc2)c1	i	i	?	?	?
O=C(Nc1cccc(C(F)(F)F)c1)Nn1cnnc1	i	i	1.0%	0.2%	-11.2%
Cc1cc2c(c3oc(=O)c4ccccc4c13)CN(Cc1ccc(F)cc1)CO2	i	i	.	.	.
Cc1ccc2c(C)ccc(O)c2n1	?	i	?	20.6µM*	0.2%
O=C1NC(=S)N/C1=C\c1ccc(N2CCOCC2)cc1	i	i	?	?	18.4µM*
COc1ccccc1-c1cc(C(=O)Nc2cccnc2)no1	0.164µM*	?	?	?	0.517µM*
O=C(Nc1nc(=O)c2ccccc2s1)c1ccc(F)cc1	i	i	?	?	-3.4%
Nc1cc(Nc2ccccc2)ccn1	i	i	-10.8%	7.3%	-3.6%
COc1ccc(C(=O)Nc2ccccc2C(=O)NC(C)C)cc1OC	i	i	18.4µM*	-0.3%	1.4%
CC(C)CNC(=O)C(=O)Nc1c2c(nn1-c1ccc(Cl)cc1)CSC2	i	i	.	.	.
O=C1CC(N2CCCCCC2)C(=O)N1c1ccc(F)cc1 (stereo unspecified)	i	?	9.5%	13µM*	?
COc1ccc(CNC(=O)COc2ccc(OC)cc2)cc1	i	i	-0.2%	-1.2%	-24.7%
COCCCNCCCOc1ccc(C(C)(C)c2ccccc2)cc1	i	?	1.0%	15.1%	?
Cc1ccc(S(=O)(=O)N2CCCC2CNC(=O)C(=O)NCc2cccs2)cc1 (stereo unspecified)	?	13µM*	-14.6%	17.7%	?
CCOc1ccc(NC(=O)Cn2c(=O)cc(C)c3c(C)nn(-c4cccc(Cl)c4C)c32)cc1	i	i	.	.	.
O=C(O)c1ccc(-n2c(/C=C/c3ccccc3)nc3ccccc3c2=O)cc1	i	i	9.2%	-2.8%	-5.4%
CC(=O)NC1(C(F)(F)F)C(=O)Nc2c1c(=O)n(C)c(=O)n2C (stereo unspecified)	i	i	7.3%	-5.4%	-4.3%
N#C/C(=N\Nc1cccc([N+](=O)[O-])c1)C(=O)c1ccc(Br)cc1	3.66µM*	1.46µM*	1.83µM*	?	4.7%
O=S(=O)(c1ccccc1)N(CC1CO1)c1cccc2ccccc12 (stereo unspecified)	i	i	-8.2%	?	20.6µM*
O=C(Nc1cccc(-n2cccn2)c1)C1CCCN(Cc2cc3ccccc3[nH]2)C1 (stereo unspecified)	i	i	?	20.6µM*	?
COc1cccc(CNc2nc3cc(-c4ccsc4)sc3c(=O)n2C)c1OC	9.2µM*	2.59µM*	.	.	.
CCN1/C(=C/c2sc(-c3ccccc3C)c[n+]2C)Sc2ccccc21	0.411µM*	?	?	20.6µM*	?
Cc1ccc2c(c1)-n1c(nc3cc(C)ccc3c1=O)C(Cc1ccccc1)NC2=O (stereo unspecified)	.	.	13.1%	.	.
